This is an account of results in ChEMBL document CHEMBL1157539, “Thousands of chemical starting points for antimalarial lead identification” (Nature, 2010).

In all, about 13,000 compounds were measured (“IFI”: median about 4, highest 2% from about 17 on). The sample as a whole holds a higher share of the highest values than the screen did.

The experiment can be described thus: GSK_TCMDC: Inhibition Frequency Index (IFI). The number of non-kinase HTS assays where a compound showed > 50 % inhibition, expressed as a percentage of the number of such assays in which the compound was tested. Type of experiment: functional.
With `N=C(/N=C(/NCCCCCCN/C(=N\C(=N)Nc1ccc(Cl)cc1)N1CCOCC1)N1CCOCC1)Nc1ccc(Cl)cc1`, the IFI was 6.72%.

As to `Cc1cccc(Nc2c(-c3cc(Br)ccc3O)nc3ncccn23)c1`, the IFI came to 8.7%.

The molecule `CC(C)(C)c1ccc(CN2CCC(CNC(=O)c3cc(-c4cccc(Cl)c4)cs3)C2)cc1` (centres undefined) showed an IFI of 12.2%.

Consider `CCCNCc1ccc(-c2ccc(CN(CCOC)C(=O)c3cccc(C#N)c3)cc2)nc1`, for which the IFI turned out to be 0.7%.

The molecule `Cc1ccc(C(=O)Nc2ccc(F)cc2)cc1-c1nc(NC2CC(C)(C)NC(C)(C)C2)nc2c1ccc(=O)n2-c1c(F)cccc1F` yielded an IFI of 10.9%.

`CC1(C)NC(=N)NC(=N)N1OCC=Cc1ccccc1` gave an IFI of 3.57%.

`COc1ccc(S(=O)(=O)Nc2ccc(C(=O)NCc3ccc(C(F)(F)F)cc3)cc2)cc1N1CCN(CC2CC2)CC1` yielded an IFI of 20%.

In the case of `COc1cccc(C(=O)Nc2ccc(Nc3nc(C)cc(N(C)C)n3)cc2)c1OC`, the IFI stood at 7.14%.

As to `CN(C)c1ccc(CN2CCC(NC(=O)c3ccc(-c4cccc(C(F)(F)F)c4)s3)CC2)cc1`, the IFI amounted to 17.2%.

`COc1ccc(NCCCNc2ccnc3ccccc23)cc1` came in with an IFI of 17.5%.

For the molecule `Nc1nc(N)c2cc(C(F)(F)F)ccc2n1`, the IFI was 1.65%.

Molecule `CCOC(=O)c1c(CNc2ccncc2)n(C)c2cc(Br)c(OC(C)=O)cc12` registered an IFI of 0.74%.

Turning to `CCN(CC)CCN(Cc1ccc(-c2ccc(C(F)(F)F)cc2)cc1)C(=O)Cn1c(CCc2cccc(F)c2F)cc(=O)cc1-c1ccccc1`, the IFI was determined as 11.3%.

`CNC(=O)c1cnc(Nc2ccc(OCC(O)CN(C)C)cc2)nc1Nc1cccc(OC)c1` (centres undefined) returned an IFI of 2.22%.

Turning to `CC(=NNC(=N)N)c1ccc2c(c1)Cc1ccccc1-2`, the IFI is 7.19%.

Molecule `Cc1cc(NCCc2ccccc2)nc(NC(=N)Nc2ccc(Cl)cc2)n1` yielded an IFI of 3.82%.

Consider `CN1CCC(NCc2ccc(-c3cccc(-c4nc5ccccc5[nH]4)c3)cc2)CC1`, for which the IFI turned out to be 4.76%.

Molecule `CC(C)c1ccc(CN2CCC(NC(=O)c3ccc(-c4cccc(F)c4)s3)CC2)cc1` showed an IFI of 17.2%.

On to `Cc1ccc(O)cc1C[C@@H]1C(=O)CC[C@@]2(C)[C@H]1CC[C@]2(C)O`, for which the IFI turned out to be 0%.

As to `CCOc1ccc(C(Cc2ccccc2)NC(=O)c2cccnc2)cc1OCC` (centres undefined), the IFI came out at 0.83%.

As for `COc1ccc(N2CCN(CCCCNC(=O)c3ccc(NC(=O)c4cc(C(F)(F)F)cc(C(F)(F)F)c4)cc3)CC2)cc1OC`, the IFI was 3.51%.

Turning to `CC1(C)C(=O)N=C2C1=C(O)C(=O)c1ccccc12`, the IFI turned out to be 17.2%.

`CCCCCCCN1CC[C@@H](CCCc2ccnc3ccc(OCCCCN/C(N)=N/O)cc23)[C@@H](CC)C1`: the IFI came out at 9.66%.

`O=C(Nc1cccc(-c2cccc(-c3ccc(F)cc3)n2)c1)c1ccc([N+](=O)[O-])o1` displayed an IFI of 19.1%.

The molecule `Cc1cc(N[C@@H](Cc2ccccc2)C(=O)NCCOc2ccccc2)nc(NCC2CCCCC2)n1` displayed an IFI of 16.7%.

The molecule `O=C(NCCc1cccc(Cl)c1Cl)c1cnc(N2CCN(c3ccncc3)CC2)c(Cl)c1` had an IFI of 20%.

Molecule `Cc1ccc(CNC(=O)[C@H](Cc2ccccc2)Nc2ccnc(NCC3CCCCC3)n2)cc1` returned an IFI of 11.1%.

With `CCCOc1ccc(CCCON2C(N)=NC(N)=NC2(C)C)cc1`, the IFI was found to be 6.29%.

`COc1cc2ccccc2c(OC)c1CCNCCCCNCCc1c(OC)cc2ccccc2c1OC`: the IFI was determined as 14.5%.

`COc1c(C2CCN(CCN3CCC(CNC(=O)c4ccc(-c5ccc(C#N)cc5)cc4)CC3)CC2)ccc2c1CCCC2` yielded an IFI of 16.2%.

Take `CCCNCc1ccc(-c2ccc(CN(CCOC)C(=O)CCC(=O)c3ccc(OC)c(F)c3)cc2)nc1`: the IFI worked out at 0.7%.

Molecule `C=CCN(C(=O)c1ccc(Cl)c([N+](=O)[O-])c1)c1nc(-c2ccccc2)cs1` came in with an IFI of 3.39%.

Take `NS(=O)(=O)c1cccc(-c2ccc3nccc(-c4cccc(S(N)(=O)=O)c4)c3c2)c1`: the IFI was determined as 0%.

`O=C(NC1CCC(N2CCC(c3ccccc3C(F)(F)F)CC2)CC1)c1cc2ccccc2[nH]1` (centres undefined): the IFI came out at 10.4%.

On to `OCC1CCN(Cc2ccc(-c3ccc(-c4nc5cc(F)ccc5[nH]4)cc3)cc2)CC1`, for which the IFI was 2.94%.

The molecule `CN(C)c1ccc(C(c2ccc(N(C)C)cc2)c2cc([N+](=O)[O-])ccc2Cl)cc1` had an IFI of 1.47%.

For the molecule `Cc1cc(N[C@@H](Cc2ccccc2)C(=O)Nc2ccccc2)nc(NCC2CCCCC2)n1`, the IFI worked out at 11.6%.

Molecule `O=C(NCCCCN1CCC(c2ccc3ccccc3c2O)CC1)c1ccc(-c2ccc(Cl)cc2)cc1` had an IFI of 15.1%.

`CCn1cc(-c2nc(-c3cc(OC)cc(OC)c3)no2)c(=O)c2ccccc21` displayed an IFI of 4.35%.

On to `Cc1cc(N[C@@H](Cc2ccccc2)C(=O)NCc2cccc(F)c2)nc(NCCc2ccccc2)n1`, for which the IFI turned out to be 9.3%.

The molecule `COc1cccc2c1CCN(CCN1CCC(NC(=O)c3ccc(-c4cccc(Cl)c4Cl)cc3)CC1)C2` came in with an IFI of 7.63%.

In the case of `Cc1cc(NCCC(=O)NCCc2ccccc2)nc(NCCc2ccc(F)cc2)n1`, the IFI came out at 4.55%.

In turn, `CC(C)c1ccc(S(=O)(=O)Nc2cccc(CCN3CCC(N4CCCCC4)CC3)c2)cc1` yielded an IFI of 9.52%.

Regarding `Cc1ccc(F)c(OCC2CCN(c3ncc(C(=O)NC4CC4)cc3Cl)CC2)c1`, the IFI turned out to be 17.3%.

On to `CN(C)CCNc1ncnc2c1[nH]c1ccc(Cl)cc12`, for which the IFI was 0%.

Molecule `CSc1ccc2ccccc2c1CCNCCCCNCCc1c(SC)ccc2ccccc12` registered an IFI of 17%.

Consider `CCOC(=O)c1ccc(NC(=O)N(Cc2ccc(-c3ccc(CN4CCNCC4)cc3)cc2)C2CCN(Cc3ccccc3)CC2)cc1`, for which the IFI came out at 7.64%.

As to `Cc1ccc2[nH]c3c(NCCN(C)C)ncnc3c2c1`, the IFI was 0%.

Molecule `Cc1ccc2[nH]c(-c3cc(-c4cccc(C#N)c4)cnc3N)nc2c1` returned an IFI of 7.14%.

Molecule `COc1ccc(C#Cc2ccc(-c3c(C)[nH]c(C)c(Cl)c3=O)cc2)cc1` had an IFI of 0.88%.

Regarding `Cc1cc(-c2cccc(CNC3CCN(C)CC3)c2)ccc1S(=O)(=O)NC1CCC1`, the IFI is 7.48%.

For the molecule `CCCOc1cc2c(cc1OCCC)C(C=Cc1ccc(Cl)cc1Cl)=NC(C)C2` (centres undefined), the IFI came to 19%.

Molecule `Oc1ccc(CCNc2nc(NCc3ccccc3-c3cccc(Cl)c3)nc(N3CCNCC3)n2)cc1` registered an IFI of 15.4%.

Take `C=CCOC(=O)N1CCC(CNCc2ccc(-c3ccc(-c4nc5ccccc5[nH]4)s3)cc2)C1` (centres undefined): the IFI stood at 11%.

For `CCn1c(-c2nonc2N)nc2c(-c3cccc(Cl)c3)ncc(OCCCNCCc3c[nH]cn3)c21`, the IFI was determined as 7.69%.

As for `CCCCNC(=N)c1ccc(OCCCCCOc2ccc(C(=N)NCCCC)cc2)cc1`, the IFI was 2.26%.

For `CCOC(=O)c1cc(C(=O)NCCCCN2CCC(c3cn(C)c4ccccc34)CC2)ccc1-c1ccc(C(F)(F)F)cc1`, the IFI was determined as 5.31%.

Consider `Cc1ccc(-c2nn3c(O)c4c(nc3c2C)CCCC4)cc1`, for which the IFI stood at 0.88%.

With `CN(C)CCC(O)C=C(c1ccc(Cl)cc1)c1ccc(Cl)cc1` (centres undefined), the IFI amounted to 4.69%.

Regarding `CCCCNc1nc(NCCCC)c2c(C)c(Cc3ccccc3)c(NCCCC)nc2n1`, the IFI was 16.1%.

On to `COc1cccc(OC)c1CN1CCC(N(C)CCCCCCCCN2CCC(OC(=O)Nc3ccccc3-c3ccccc3)CC2)CC1`, for which the IFI is 13.1%.

Molecule `O=C(Nc1ccccc1)N(Cc1cccc(-c2cccc(CNCCc3ccccc3)c2)c1)C1CCN(Cc2ccccc2)CC1` showed an IFI of 12.3%.

For `CC1(C)NC(N)=NC(=N)N1OCCOc1cccc(C(F)(F)F)c1`, the IFI amounted to 3.7%.

The molecule `COc1ccc2[nH]ccc(=NN=Cc3ccc(F)cc3)c2c1` showed an IFI of 2.22%.

In the case of `COc1ccccc1-c1cccc(-c2cccc(NC(=O)c3ccc([N+](=O)[O-])o3)c2)n1`, the IFI is 11.9%.

`CC(=O)Nc1ccc(Cl)c(Cl)c1` gave an IFI of 0%.

With `CN1CCN(CCNc2c3ccccc3nc3c2ccc2ccccc23)CC1`, the IFI worked out at 6.99%.

`CCCc1cc(C(C)=O)ccc1OCCCON1C(=N)N=C(N)NC1(C)C` registered an IFI of 3.68%.

Turning to `Nc1c2c(nc3cc(NC(=O)c4ccc([N+](=O)[O-])cc4)ccc13)CCCC2`, the IFI was 0%.

`COc1cc2nc(NCc3nc4ccccc4[nH]3)nc(N)c2cc1OC` gave an IFI of 0%.

`Cc1cc(OCCCNc2nc(NCCc3ccc(O)cc3)nc(N3CCNCC3)n2)c(Cl)c(C)c1Cl`: the IFI stood at 18.5%.

In turn, `O=C(Nc1cccc(F)c1)NC1CCN(CCCCCNC(=O)C2CC2c2ccc(Cl)c(Cl)c2)CC1` (centres undefined) had an IFI of 11.5%.

`O=c1cc(NCCCNCc2cn(S(=O)(=O)c3ccccc3)c3ccccc23)[nH]c2ccccc12`: the IFI was 5.88%.

The molecule `C=CCOC(=O)N1CCC(CNCc2ccc(-c3cccc(-c4nc5cc(F)ccc5[nH]4)c3)cc2)C1` (centres undefined) returned an IFI of 2.91%.

`CCCCCCCOc1ccc(NC(=O)Nc2ccc(Cn3ncc(N4CCCNCC4)c(Cl)c3=O)cc2)cc1` registered an IFI of 19.1%.

Molecule `Cc1cc(C)c2ncc(C(=O)O)c(O)c2c1` had an IFI of 1.46%.

In the case of `NC1=NC2(CCCCC2)N(OCCCCCCc2ccccc2)C(N)=N1`, the IFI turned out to be 23.9%.

`CCOC(=O)c1cc2c(CCN3C(=O)c4ccccc4C3=O)cn(C)c2cc1-c1ccncc1` displayed an IFI of 30.4%.

For the molecule `COc1ccc(Cc2nc(/N=C(\N)Nc3ccccc3)ccc2OC)cc1`, the IFI is 22.6%.

In the case of `CCN(CC)CCCN(CCCN(CC)CC)c1cc(C)nc(Nc2ccc3cc(Br)ccc3c2)n1`, the IFI was determined as 4.35%.

For the molecule `Cc1cc(N[C@@H](Cc2ccccc2)C(=O)NC2CCCC2)nc(Nc2ccccc2)n1`, the IFI was 7.32%.

For `COc1cccc(NC(=O)Cn2c(C)c(C#N)c3ccccc32)c1`, the IFI turned out to be 0%.

As for `O=C(NC1CCC(N2CCC(Cc3ccc(F)cc3)CC2)CC1)c1cc2ccccc2[nH]1` (centres undefined), the IFI is 14.7%.

The molecule `NCCCN(Cc1ccc(Cl)c(Cl)c1)C(=O)Nc1ccc(Cl)c(Cl)c1` came in with an IFI of 17.7%.

`COc1ccccc1C1CCN(C2CCC(NC(=O)c3cc(-c4ccc(Cl)cc4)cs3)CC2)CC1` (centres undefined) displayed an IFI of 16.4%.

As for `COc1ccc(Nc2c3ccc(Cl)cc3nc3ccc(OC)cc23)cc1`, the IFI came to 5.11%.

`O=C(Nc1ccc2ccccc2c1)c1ccc(CN2CCC(Cc3ccccc3)CC2)cc1` returned an IFI of 6.21%.

For `Oc1ccc(-c2cc(COc3ccccc3C(F)(F)F)c(C3=CCNCC3)cc2COc2ccccc2C(F)(F)F)cc1`, the IFI was 17.3%.

`COc1cc(Cc2cnc(N)nc2N)cc(CC(C)O)c1O` (centres undefined) yielded an IFI of 0%.
